# Test results published in the supplement of paper PMC11417369.
# ± gives the standard deviation of the averaged measurements. Whole data set: some 25,000 sequences, median “ln(normalized median fluorescence intensity)” near 10, cut for the highest 2% near 12. The entries come from a sample that favours the highest values as a whole.
# Test system: PfAP2-G AP2 domain (GST-tagged)
# Assay: gcPBM binding intensity (ln(normalized median fluorescence intensity)); higher = stronger DNA binding
# In short: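 GST-tagged P. falciparum DNA-binding domains, expressed in E. coli (about 25 μg on average), were applied for 1 h to an Agilent 4 × 180k array of primer-extended double-stranded 36-bp intergenic genomic probes plus negative controls. The binding buffer was 1× PBS with 1% milk, 0.2 mg/ml BSA, 0.5% salmon testes DNA and 0.03% Triton X-100. Bound protein was detected with Alexa488 anti-GST antibody and scanned at 488 nm. Binding intensity is the highest Masliner-normalised natural-log median intensity across replicate spots of either probe orientation.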
row,Sequence,gcPBM binding intensity (ln)
1,ATAAGGAAGGGATGCACACAAAAGGGTACATAAGAA [CACACA_site4006],11.4 ± 0.71
2,CATATAATAAATAATACACACATATTGGAAATATAT [CACACA_site3212],9.98 ± 0.057
3,CACATATATACACATACACACACACCCATACACCCA [CACACA_site8505],10.5 ± 0.39
4,TCCTCTTCAATATATATATATTATAAATAAATAAAT [CACACA_negctrl_site1756],9.91 ± 0.38
5,TATTCCCCCAAACACACACACACACCCACATACCAC [CACACA_site2304],11.1 ± 0.78
6,TTTTTTAATAAATGGTGTACATATTTTTTTTATACT [XGTACX_site8584],11.8 ± 0.87
7,TTAACATAAATTGTGTCATTTTTTTTTTTTTTTTTA [CACACA_negctrl_site1221],9.725 ± 0.021
8,TCATTCTTGTGTTTATGTACACATATTTATATTGTA [XGTACX_site710],11.4 ± 0.88
9,GCTATATATTACAATCGTACAATATATATATATATA [XGTACX_site6730],10.8 ± 0.68
10,ATATATATAATAAATACACACATTTATATAGATAAA [CACACA_site3254],9.925 ± 0.092
11,AAATAAAGAAATATATGTACATATATATATATATAT [XGTACX_site5131],11.3 ± 0.43
12,TAAACATATAAAAAGGGTACACATTAAACATAGTAT [XGTACX_site7096],11.3 ± 0.79
13,ATACATTCTAATACGTGTACATATATATATATATAT [XGTACX_site1881],11.4 ± 0.81
14,AAAATTATTAAATATGTACACACGTACATTTTATAA [CACACA_site8750],11.6 ± 0.88
15,TATAATATATTTTAATGTACGTACATCCCGATTAAT [XGTACX_site7651],11.7 ± 0.86
16,AAGTTATTTATATATACACACAAATATAAATAATAT [CACACA_site1228],9.97 ± 0.014
17,AAATAAAAGTTCACCTGTACACACATATATATATGT [XGTACX_site3513],11.5 ± 0.66
18,ATATATATATACATATGTACATATAAAATAATTTTG [XGTACX_site3731],11.1 ± 0.74
19,ACATACATACACCCACGTACGTACCGAAACACCACC [XGTACX_site1212],11.7 ± 1.1
20,AGTAAATATATTATATGTACGTATCATAAAATATAT [XGTACX_site1567],11.6 ± 0.86
21,ATCTTATCATTTTAAAGTACATAATTAATTCTTTTT [XGTACX_site3999],11.2 ± 0.67
22,AATTTACACGTACGTGTACACACAAAAATATGTTTT [CACACA_site8242],11.8 ± 1
23,TTTGTGTATATATAATGTACATTATATTTTTATTAT [XGTACX_site6506],10.9 ± 0.53
24,TAATTATTTTTATATTGTACAATATGTAAATATATA [XGTACX_site592],10.8 ± 0.58
25,ATATTATAAATATAATGTACGTTTTAATTTCATGTT [XGTACX_site3557],11.2 ± 0.79

row,Sequence,gcPBM binding intensity (ln)
1,GGAAGATGAAAAATAAAGCATGTGCTGTACAAACGA [CACACA_negctrl_site1625],10.8 ± 0.37
2,TTTTTTGAAAATAAAAGTACAAATTTTATATTTAAA [XGTACX_site2758],11 ± 0.88
3,TCATTCATATGTTACACACACACACGCACATAAAAA [CACACA_site7514],10.5 ± 0.35
4,TCTATTTTCTTATGAATGCACTAATTTATAAAACGT,10.1 ± 0.13
5,AGTAGATATAAAAGGAGTACACATATATATATAAAT [XGTACX_site4375],11.6 ± 1
6,TACACCAGTTGTGGGAGTACACAAAAAAAGGGAAAA [XGTACX_site6047],11.7 ± 1
7,TATATATAATATAGTGCATGTAAAAAATAAACCATG [TGCATGCA_site932],10.2 ± 0.16
8,TAAAAATAAAGAAAATGTACATAAATAATAATACAT [XGTACX_site2278],11.2 ± 0.69
9,AAAATATTTAATAGAAGTACACATGTATATATACAT [XGTACX_site8942],11.6 ± 1.2
10,TTATATATTTTTAGGTGTACTTTTTTTTTTTTTTTT [XGTACX_site8164],11.7 ± 0.91
11,ACAGTATCTGGTAGCTGTACGAGTCGTAGAGAGTAG [XGTACX_site2041],11.2 ± 0.71
12,TACATACACAAATACACACACAAATACATACACAAA [CACACA_site704],10.2 ± 0.41
13,TTGGTGGATAAATTTACACACAATAATTTTCGTTCA [CACACA_site467],10 ± 0.14
14,TTTTACTCTTAAAATAATAAAAAATATTCACATTTA [CACACA_negctrl_site1508],9.63 ± 0.085
15,TTTTTATAAAAATTATTAAAAAAATTATTTATAGCT [CACACA_negctrl_site265],9.54 ± 0.12
16,AGAATTAAAATAATACGTACACACATGTATAATACA [XGTACX_site1878],11.5 ± 0.82
17,TCATATATATATATATGTACATATTTATGTATGTAT [XGTACX_site6291],11.1 ± 0.66
18,AAGGAGCCTATGAACACACACATGTACAGATATTAA [CACACA_site6107],11.1 ± 0.52
19,TACACCCACCCACATACACACACATACACATATATA [CACACA_site8503],10.3 ± 0.35
20,ATTCTACGCACGCGCACACACAACAAAAAAAAAAAA [CACACA_site3538],10.8 ± 0.68
21,CAACACTTATTGAAACGTACGCATATAGTTTCTTTT [XGTACX_site8960],11 ± 0.55
22,TTTTTTTTTATAAGGTGTACGTAAAATGTGTAGGTC [XGTACX_site3585],11.6 ± 0.82
23,TATATAATATATATATGTACACATATACATTTTTAT [XGTACX_site2832],11.5 ± 0.97
24,AAGGTATAATATATTTGTACATATACATTTTTGAAT [XGTACX_site6493],10.9 ± 0.61
25,TACACAAAACATAAAAGTACATAATAATAAAGTTAA [XGTACX_site8872],11.3 ± 0.6
